Experimental data reported in PubChem BioAssay (EPA / NIEHS).
Where “and” joins values, the source holds several entries; their conditions need not be identical. Equal entries are not always repeated. A structure can be active in one record and inactive in another. Calls of active or inactive are those of the source. The calls were made as follows: active = hit-call score of the fitted dose curve at least 0.9, where 1 is the maximum; inactive = score below 0.9.

read-out: Interferon-inducible T-cell alpha chemoattractant (ITAC), CXCL11 (gene 6373); experiment: BSK_BE3C_ITAC: BioMAP Diversity Plus: BE3C Assay for Interferon-inducible T-cell alpha chemoattractant (ITAC) Biomarker Activity (AID 2284279); conditions: primary human bronchial epithelial cells
Experimental: BSK_BE3C is a cell-based, multiplexed-readout assay that uses bronchial epithelial cell, a human lung primary cell, with measurements taken at 24 hours after chemical dosing in a 96-well plate.BSK_BE3C_ITAC is an assay component measured in the BSK_BE3C assay. It measures I-TAC antibody related to regulation of gene expression using ELISA technology.Data from the assay component BSK_BE3C_ITAC was analyzed at the endpoint, BSK_BE3C_ITAC, in the positive analysis fitting direction relative to DMSO as the negative control and baseline of activity. Using a type of binding reporter, gain or loss-of-signal activity can be used to understand protein changes. To generalize the intended target to other relatable targets, this assay endpoint is annotated to the 'cytokine' intended target family, where the subfamily is 'chemotactic factor'.
The levels of cell surface (or secreted, indicated by the prefix "s") biomarker endpoints were measured by ELISA. Overt cytotoxicity to cells in confluent adherent cultures (all systems other than the BT system) was assessed by measuring total protein levels using sulforhodamine B (SRB) staining in parallel cultures at the time of biomarker measurements, indicated as SRB endpoints. For proliferation assays for adherent cell types, individual cell types are cultured at sub-confluence and relative cell numbers quantified by SRB staining at time points optimized for each system (48 h: 3C and CASM3C systems; 72 h: BT and HDF3CGF systems; 96 h: SAg system). SRB was performed by staining cells with 0.1% SRB after fixation with 10% TCA and reading wells at 560 nm.Viability and proliferation of PBMC (T cells) was quantified by Alamar Blue reduction for the SAg and BT systems. For PBMC viability (referred to as PBMC Cytotoxicity within the assay endpoint names), cells were plated (75,000/well in a 96-well plate) and then chemical samples added for 1 h before addition of activators, SEB and TSST-1 (20 ng/mL final concentration each). Cells were incubated for 90 h. Then, Alamar Blue (20 uL/well) (Invitrogen, Cat DAL1100) was added for 6 h, and the plates were read with a fluorescence microplate reader at 546/580 nm (excitation/emission). For PBMC proliferation, cells were plated and activated as above but incubated for only 16 h prior to addition of Alamar Blue. Plates were read after 6 h.

| Structure (SMILES) | outcome | AC50 |
| --- | --- | --- |
| OCC(F)(F)C(F)(F)C(F)(F)CO | inactive |  |
| C=CC(=O)OCCC(F)(F)C(F)(F)C(F)(F)C(F)(F)F | inactive |  |
| OCC(F)(F)C(F)(F)C(F)(F)C(F)(F)C(F)(F)C(F)(F)CO | inactive |  |
| O=C(F)C1(F)C(F)(F)C(F)(F)C(F)(F)C(F)(F)C1(F)F | inactive |  |
| NC(=O)C(F)(F)C(F)(F)C(F)(F)C(F)(F)C(N)=O | inactive |  |
| O=C(Cl)C(F)(F)C(F)(F)C(F)(F)C(F)(F)C(F)(F)C(F)(F)F | inactive |  |
| O=S(=O)(OCC(F)(F)F)C(F)(F)C(F)(F)C(F)(F)C(F)(F)F | inactive |  |
| O=C(O)C(F)(F)C(F)(F)C(F)(F)OC(F)(C(F)(F)F)C(F)(F)F | inactive |  |
| O=C(O)C(F)(F)C(F)(F)C(F)(F)OC(F)(F)F | inactive |  |
| O=C(O)CCC(F)(F)C(F)(F)C(F)(F)F | inactive |  |
| OCC(O)CC(F)(F)C(F)(F)C(F)(F)C(F)(F)C(F)(F)C(F)(F)C(F)(F)C(F)(F)F (stereo not given) | inactive |  |
| NC(O)(C(F)(F)F)C(F)(F)F | inactive |  |
| NC(=O)C(F)(F)C(F)(F)C(F)(F)C(F)F | inactive |  |
| CCN=C1C=CC(=C(c2ccc(N(CC)CC)cc2)c2ccc(N(CC)CC)cc2)c2ccccc21 |  | 2.7 µM (active) and 2.3 µM (active) |
| O=C(O)C(F)(F)OC(F)(F)C(F)(F)OC(F)(F)C(F)(F)OC(F)(F)F | inactive |  |
| OCCCCC(F)(F)C(F)(F)C(F)(F)C(F)(F)F | inactive |  |
| C[Si](Cl)(Cl)CCC(F)(F)C(F)(F)C(F)(F)C(F)(F)C(F)(F)C(F)(F)F | inactive |  |
| CNS(=O)(=O)C(F)(F)C(F)(F)C(F)(F)C(F)(F)C(F)(F)C(F)(F)C(F)(F)C(F)(F)F | inactive |  |
| FC(F)(F)C(F)(F)C(F)(F)C(F)(F)C(F)(F)C(F)(F)CC[Si](Cl)(Cl)Cl | inactive |  |
| CN(C(=O)C(F)(F)C(F)(F)C(F)(F)F)[Si](C)(C)C | inactive |  |

| Structure (SMILES) | outcome | AC50 |
| --- | --- | --- |
| O=S(=O)(Cl)C(F)(F)C(F)(F)C(F)(F)C(F)(F)C(F)(F)C(F)(F)C(F)(F)C(F)(F)F |  | 53.8 µM (active) and 55.1 µM (active) |
| O=C(O)C(F)(F)C(F)(F)C(F)(F)C(=O)O | inactive |  |
| C=CC(=O)OCC(F)(F)C(F)(F)C(F)(F)C(F)(F)C(F)(F)C(F)(F)C(F)(F)C(F)F | inactive |  |
| CO[Si](C)(CCC(F)(F)C(F)(F)C(F)(F)C(F)(F)C(F)(F)C(F)(F)F)OC | inactive |  |
| C=CC(=O)OCC(F)(F)C(F)(F)C(F)(F)COC(=O)C=C |  | 45 µM (active) and 43 µM (active) |
| NS(=O)(=O)C(F)(F)C(F)(F)C(F)(F)C(F)(F)C(F)(F)C(F)(F)F | inactive | 30 µM (active) |
| O=C(O)CCC(F)(F)C(F)(F)C(F)(F)C(F)(F)C(F)(F)C(F)(F)C(F)(F)F |  | 3.43 µM (active) and 2.52 µM (active) |
| O=S(=O)(O)CCC(F)(F)C(F)(F)C(F)(F)C(F)(F)F | inactive |  |
| NCC(F)(F)C(F)(F)C(F)(F)C(F)(F)C(F)(F)C(F)(F)F | inactive |  |
| OC(O)C(F)(F)C(F)(F)F | inactive |  |
| NC(=O)C(F)(F)C(F)(F)C(F)(F)F | inactive |  |
| O=S(=O)(O)CCC(F)(F)C(F)(F)C(F)(F)C(F)(F)C(F)(F)C(F)(F)C(F)(F)C(F)(F)F | inactive |  |
| OCCCC(F)(F)C(F)(F)C(F)(F)C(F)(F)C(F)(F)C(F)(F)C(F)(F)C(F)(F)F |  | 50.2 µM (active) and 51.8 µM (active) |
| NC(=O)C(F)(F)C(F)(F)C(F)(F)C(F)(F)C(F)(F)C(F)(F)C(F)(F)F | inactive |  |
| C=C(C)C(=O)OCC(F)(F)C(F)(F)C(F)(F)C(F)F | inactive |  |
| OCC(F)(F)C(F)(F)C(F)(F)C(F)(F)C(F)(F)C(F)(F)C(F)(F)C(F)(F)CO |  | 39.6 µM (active) and 31.6 µM (active) |
| FC(F)(F)C(F)(F)C(F)(F)C(F)(F)C(F)(F)C(F)(F)C(F)(F)CCI | inactive |  |
| COC(F)(C(F)F)C(F)(F)F (stereo not given) | inactive |  |
| O=C(O)C(F)(F)C(F)(F)C(F)(F)C(F)(F)C(F)(F)C(F)(F)C(F)F | inactive |  |
